# Measured values reported in ChEMBL document CHEMBL1961873, “Compounds: GSK PKIS; Assays: Nanosyn kinase panel” (2012).
# What was measured:
# [1] = biological target: T1, Inhibitor of nuclear factor kappa-B kinase subunit epsilon (Homo sapiens) (UniProt Q14164); conditions: at 1 µM;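 also: reported values are averaged percent inhibition figures against human IKKε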
# T1 sequence (whole entry): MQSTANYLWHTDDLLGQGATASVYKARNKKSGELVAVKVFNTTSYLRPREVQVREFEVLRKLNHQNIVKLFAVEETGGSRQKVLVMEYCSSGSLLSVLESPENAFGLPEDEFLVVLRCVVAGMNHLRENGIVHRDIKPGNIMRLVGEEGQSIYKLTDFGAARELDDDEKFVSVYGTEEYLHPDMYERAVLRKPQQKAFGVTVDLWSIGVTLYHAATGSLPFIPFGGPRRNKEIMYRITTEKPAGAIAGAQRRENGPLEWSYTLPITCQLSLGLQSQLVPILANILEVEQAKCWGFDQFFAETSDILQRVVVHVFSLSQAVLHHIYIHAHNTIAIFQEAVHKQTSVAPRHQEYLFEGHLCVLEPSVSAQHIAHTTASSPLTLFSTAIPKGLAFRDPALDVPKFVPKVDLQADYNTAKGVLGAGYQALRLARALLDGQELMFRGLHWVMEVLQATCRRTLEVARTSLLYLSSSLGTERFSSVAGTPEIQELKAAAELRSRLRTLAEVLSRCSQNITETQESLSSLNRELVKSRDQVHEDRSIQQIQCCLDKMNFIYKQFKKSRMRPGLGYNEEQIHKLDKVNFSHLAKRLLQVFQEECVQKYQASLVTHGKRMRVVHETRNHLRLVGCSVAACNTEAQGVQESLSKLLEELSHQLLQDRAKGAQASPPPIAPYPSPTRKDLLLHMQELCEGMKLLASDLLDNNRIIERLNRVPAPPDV
# [2] = biological target: T2, Serine/threonine-protein kinase Nek1 (Homo sapiens) (UniProt Q96PY6); conditions: at 0.1 µM
# T2 sequence (whole entry): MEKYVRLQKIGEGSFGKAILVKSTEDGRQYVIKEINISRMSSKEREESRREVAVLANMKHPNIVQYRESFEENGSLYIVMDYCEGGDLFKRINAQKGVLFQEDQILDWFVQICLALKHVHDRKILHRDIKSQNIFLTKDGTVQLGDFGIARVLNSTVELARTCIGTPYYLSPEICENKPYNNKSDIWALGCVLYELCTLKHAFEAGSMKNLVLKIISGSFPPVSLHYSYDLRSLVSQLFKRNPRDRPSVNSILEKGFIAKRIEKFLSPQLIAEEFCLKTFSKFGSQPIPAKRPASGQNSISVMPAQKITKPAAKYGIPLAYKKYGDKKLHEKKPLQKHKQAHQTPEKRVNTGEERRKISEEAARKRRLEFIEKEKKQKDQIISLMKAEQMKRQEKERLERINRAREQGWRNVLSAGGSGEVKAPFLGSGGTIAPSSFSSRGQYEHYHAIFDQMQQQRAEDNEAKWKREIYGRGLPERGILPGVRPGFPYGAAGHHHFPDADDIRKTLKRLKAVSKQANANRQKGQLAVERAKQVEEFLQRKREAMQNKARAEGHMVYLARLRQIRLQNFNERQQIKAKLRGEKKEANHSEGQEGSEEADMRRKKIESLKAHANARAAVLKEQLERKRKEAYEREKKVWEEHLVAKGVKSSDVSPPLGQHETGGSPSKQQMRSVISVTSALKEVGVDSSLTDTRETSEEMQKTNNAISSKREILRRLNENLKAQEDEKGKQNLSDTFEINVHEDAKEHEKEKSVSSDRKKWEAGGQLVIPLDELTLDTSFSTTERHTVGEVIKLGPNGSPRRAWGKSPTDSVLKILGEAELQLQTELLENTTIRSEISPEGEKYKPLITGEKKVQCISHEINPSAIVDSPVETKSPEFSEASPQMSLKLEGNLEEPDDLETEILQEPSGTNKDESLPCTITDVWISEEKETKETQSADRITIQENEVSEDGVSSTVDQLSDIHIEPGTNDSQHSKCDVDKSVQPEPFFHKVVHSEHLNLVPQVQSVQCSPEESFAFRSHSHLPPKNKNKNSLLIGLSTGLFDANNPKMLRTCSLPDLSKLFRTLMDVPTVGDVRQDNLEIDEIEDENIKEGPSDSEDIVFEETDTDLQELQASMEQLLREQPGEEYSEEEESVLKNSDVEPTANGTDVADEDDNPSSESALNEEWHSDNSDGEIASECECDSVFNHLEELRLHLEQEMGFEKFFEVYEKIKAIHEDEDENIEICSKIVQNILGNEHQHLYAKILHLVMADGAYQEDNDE
# [3] = biological target: T2, Serine/threonine-protein kinase Nek1 (Homo sapiens); conditions: at 1 µM
# [4] = biological target: T3, Serine/threonine-protein kinase Nek2 (Homo sapiens) (UniProt P51955); conditions: at 0.1 µM
# T3 sequence (whole entry): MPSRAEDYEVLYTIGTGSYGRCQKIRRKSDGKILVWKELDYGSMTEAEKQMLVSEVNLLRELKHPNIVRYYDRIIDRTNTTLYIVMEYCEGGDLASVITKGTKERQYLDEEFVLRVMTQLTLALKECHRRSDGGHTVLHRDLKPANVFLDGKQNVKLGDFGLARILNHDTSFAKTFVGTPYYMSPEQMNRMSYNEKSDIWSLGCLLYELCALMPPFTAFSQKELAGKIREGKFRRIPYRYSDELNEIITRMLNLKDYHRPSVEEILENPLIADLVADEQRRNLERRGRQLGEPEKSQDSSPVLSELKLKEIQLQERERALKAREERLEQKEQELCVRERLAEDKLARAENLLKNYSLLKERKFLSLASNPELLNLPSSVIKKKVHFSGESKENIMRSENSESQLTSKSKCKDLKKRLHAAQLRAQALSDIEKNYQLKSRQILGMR
# [5] = biological target: T3, Serine/threonine-protein kinase Nek2 (Homo sapiens); conditions: at 1 µM
# [6] = biological target: Serine/threonine-protein kinase Nek6 (Homo sapiens) (UniProt Q9HC98); conditions: at 0.1 µM
# Chain of Serine/threonine-protein kinase Nek6 (Homo sapiens) (Q9HC98 whole entry): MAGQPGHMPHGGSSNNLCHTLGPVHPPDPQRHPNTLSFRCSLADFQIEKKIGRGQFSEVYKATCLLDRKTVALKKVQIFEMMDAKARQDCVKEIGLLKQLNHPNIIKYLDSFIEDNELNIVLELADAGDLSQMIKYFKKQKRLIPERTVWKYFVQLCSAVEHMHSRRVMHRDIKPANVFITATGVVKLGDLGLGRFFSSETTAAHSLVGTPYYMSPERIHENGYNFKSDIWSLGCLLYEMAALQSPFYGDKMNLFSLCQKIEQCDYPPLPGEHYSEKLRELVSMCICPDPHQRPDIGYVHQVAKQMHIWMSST
# [7] = biological target: Serine/threonine-protein kinase Nek6 (Homo sapiens) (UniProt Q9HC98); conditions: at 1 µM
# [8] = biological target: Serine/threonine-protein kinase Nek7 (Homo sapiens) (UniProt Q8TDX7); conditions: at 0.1 µM
# Chain of Serine/threonine-protein kinase Nek7 (Homo sapiens) (Q8TDX7 whole entry, looked up): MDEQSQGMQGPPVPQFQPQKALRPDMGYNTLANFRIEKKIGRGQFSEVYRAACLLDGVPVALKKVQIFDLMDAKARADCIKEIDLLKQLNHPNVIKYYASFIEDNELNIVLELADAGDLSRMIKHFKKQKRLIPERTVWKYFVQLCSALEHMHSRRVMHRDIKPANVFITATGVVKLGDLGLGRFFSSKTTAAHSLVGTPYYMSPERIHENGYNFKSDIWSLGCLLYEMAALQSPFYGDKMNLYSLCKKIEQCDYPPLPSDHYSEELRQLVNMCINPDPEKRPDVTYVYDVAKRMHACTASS
# [9] = biological target: Serine/threonine-protein kinase Nek7 (Homo sapiens) (UniProt Q8TDX7); conditions: at 1 µM
# [10] = biological target: T4, Serine/threonine-protein kinase Nek9 (Homo sapiens) (UniProt Q8TD19); conditions: at 0.1 µM;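 also: reported value is the mean percent inhibition of NEK9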
# T4 sequence (whole entry): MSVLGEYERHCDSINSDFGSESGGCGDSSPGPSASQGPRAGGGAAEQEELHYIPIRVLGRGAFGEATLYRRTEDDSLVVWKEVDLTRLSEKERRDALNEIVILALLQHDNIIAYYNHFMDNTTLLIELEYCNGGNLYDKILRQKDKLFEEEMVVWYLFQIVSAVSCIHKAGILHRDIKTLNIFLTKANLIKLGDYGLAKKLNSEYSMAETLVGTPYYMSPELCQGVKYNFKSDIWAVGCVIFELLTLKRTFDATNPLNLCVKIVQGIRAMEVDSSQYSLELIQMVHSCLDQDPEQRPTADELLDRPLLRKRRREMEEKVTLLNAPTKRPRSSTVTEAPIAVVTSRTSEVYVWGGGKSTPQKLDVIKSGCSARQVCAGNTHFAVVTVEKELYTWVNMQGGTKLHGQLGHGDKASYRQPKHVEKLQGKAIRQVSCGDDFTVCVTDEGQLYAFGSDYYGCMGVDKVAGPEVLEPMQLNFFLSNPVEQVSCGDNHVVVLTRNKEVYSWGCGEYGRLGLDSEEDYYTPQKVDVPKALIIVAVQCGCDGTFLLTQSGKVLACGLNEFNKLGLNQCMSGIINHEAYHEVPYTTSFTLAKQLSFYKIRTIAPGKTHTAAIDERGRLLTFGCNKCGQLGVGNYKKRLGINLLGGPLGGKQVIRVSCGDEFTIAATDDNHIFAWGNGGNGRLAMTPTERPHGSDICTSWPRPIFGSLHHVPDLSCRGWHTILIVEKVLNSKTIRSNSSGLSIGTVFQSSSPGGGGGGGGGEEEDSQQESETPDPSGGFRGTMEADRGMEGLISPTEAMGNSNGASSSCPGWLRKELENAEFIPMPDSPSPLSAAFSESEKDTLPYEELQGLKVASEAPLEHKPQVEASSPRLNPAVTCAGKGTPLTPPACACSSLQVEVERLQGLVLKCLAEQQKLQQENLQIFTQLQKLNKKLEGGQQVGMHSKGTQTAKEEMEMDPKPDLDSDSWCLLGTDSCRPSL
structure (smiles),measurement,setting,value
CN(c1ccc(NC(=O)Nc2ccc(OC(F)(F)F)cc2)cc1)c1ccnc(Nc2cccc(S(N)(=O)=O)c2)n1,inhibition,[1],7.75%
same,inhibition,[2],0.8%
same,inhibition,[3],2.63%
same,inhibition,[4],2.68%
same,inhibition,[5],3.03%
same,inhibition,[6],1.81%
same,inhibition,[7],0.14%
same,inhibition,[8],1.37%
same,inhibition,[9],-1.48%
same,inhibition,[10],2.65%
